Pf Dd2 inh: qHTS Primary assay for Inhibitors of Plasmodium falciparum Dd2 growth in vitro; P. falciparum Dd2 growth, SYBR Green, 72 h; Potency, µM (series often up to 28.9 µM), without a hit: top-dose activity, negative = inhibition, usual class: inhibitors; hit rate 4.3% among 120,000; AID 1347417, 2020; active = well fitted inhibition curve with a large enough effect;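 also: plate controls were DMSO vehicle for no effect and reference drug for full effect; nearly all actives have a fitted effect of over 65% in size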
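Readout: SYBR Green fluorescence, 485 nm excitation, 535 nm emission, after ~16 h lysis at 37C. Before that, Dd2-infected red cells (2.5% hematocrit) grew 72 h with compound, 29 uM top final concentration.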
An asterisk follows results filed as active; i = inactive; [ ] = dose if it differs, or a comment. Many of the other results were omitted from the sample, so hits are more common in it than they were. Potency is read from the fitted curve at half-maximal effect.

SMILES	Pf Dd2 inh
COC[C@H]1CCCN1Cc1nc(C2(O)CCN(C3CCN(C)CC3)CC2)cs1	-8%[44.1 µM]
CN1c2cccnc2CN(Cc2ccco2)CC[C@H]1CO	-15%[44.1 µM]
Cc1ncc(CO)c2c1Oc1nc(-c3ccc(F)cc3)nc(SCc3ccc(F)cc3Cl)c1C2	64%[0.594 µM]
CN1CCC(N2CC[C@@H]3[C@H]2C(=O)NC[C@H](CCC(=O)NCc2ccco2)N3C)CC1	-8%[44.1 µM]
COc1ccc(-c2noc([C@@H]3CCCN3C(=O)Cc3ccc(F)cc3)n2)cc1OC	-19%
CCC(Sc1nc2cc(OC)c(OC)cc2c2nc(-c3ccccc3)nn12)C(=O)Nc1cccc(C)c1 (stereo unspecified)	-3%
CCCNC(=O)C1c2ccccc2C(=O)N(CCOC)C12CCCCC2 (stereo unspecified)	0%
O=C(NC[C@H]1O[C@@H]2C[C@@H](CC(=O)N3CCOCC3)O[C@@H]2[C@@H]1O)Nc1ccc(F)cc1	2%[44.1 µM]
O=[S+]([O-])(c1cccc(C(F)(F)F)c1)N1CC(Oc2ccc3c(c2)OCO3)C1	16%
CN(C)C(=O)N1CCC2(CC1)CN(C(=O)CCc1c[nH]c3ccccc13)Cc1ccccc1O2	5µM*
Cn1c(C(=O)NCCN2CCOCC2)nc2nc(-c3ccccc3)c(Cl)cc21	i
Cc1ccc(NC(=O)N2CCN(c3nnnn3-c3cccc(C(C)C)c3)CC2)cc1F	11µM*
CCC(=O)N1Cc2ccccc2OC2(CCN(C)CC2)C1	i
CN(C)C1CCN(c2nccc(C3(c4ccccc4Cl)CCNCC3)n2)C1 (stereo unspecified)	-25%
CCOc1cc(=O)n2c(c1C(=O)Nc1ccc(C)c(F)c1)CCCC2	i
CCc1ccc(OCCCn2c(-c3ccc(Cl)cc3)nc3ccccc3c2=O)cc1	27%
O=C(O)[C@]12CCCN[C@@H]1CCN(Cc1ccc(-c3ccccn3)cc1)C2	-1%
Cc1ccccc1Cn1c(CCCNC(=O)C2CCCCC2)nc2ccccc21	i
Cc1ccc(C)c(N2CCN(C(=O)c3ccc4c(c3)N(Cc3ccc(F)cc3)C(=O)c3ccccc3S4=O)CC2)c1 (stereo unspecified)	-16%
N=c1n(CCN2CCCCC2)c2ccccc2n1CC(O)COc1ccc(Cl)cc1Cl (stereo unspecified)	1µM*
CCCn1ccnc1-c1c(-c2ccccc2)ncn1CCCC(=O)OC	1%
Cc1ccc(Cl)cc1NC(=O)N1CC(C(=O)N(C)C)C2(CCOCC2)C1 (stereo unspecified)	-10%
O=C(c1ccccn1)N1CCn2c(nnc2-c2cccnc2)C1	-5%[44.1 µM]
NC(=O)CN1CCC(C(=O)NCc2cc(-c3ccc(Cl)cc3)on2)CC1	i
Cc1ccc(CN2CC(Oc3ccccc3C(=O)N3CCOCC3)C2)cc1C	2.8µM*
SMILES	Pf Dd2 inh
COc1ccc(F)c(CN2CCCC(O)(CN3CCC(C(C)C)CC3)C2=O)c1 (stereo unspecified)	-10%
Cc1cccc(Nc2ncc(NC(=O)c3cccc(F)c3)c(Nc3cccc(C)c3)n2)c1	2.2µM*
CC(=O)c1cccc(NC(=O)Cn2c(=O)n(-c3cccc(C)c3)c(=O)c3c2cc(C)n3C)c1	46%
CNC(=O)C1(N2CCC[C@H]2C(=O)NCCOC)CCCCC1	3%[44.1 µM]
COc1ccc(Nc2nc3c(S(=O)(=O)c4ccccc4)nnn3c3ccc(Cl)cc23)cc1OC	7%
COCC(=O)N[C@@H]1CN(C(=O)NCc2ccccc2)CC[C@@H]1c1nc(C)no1	i[5.79 µM]
O=C(COc1ccccc1)NC[C@H]1O[C@H](Cc2cc(CN3CCNCC3)on2)CC[C@@H]1O	8%
CN(Cc1ccc(F)cc1)Cc1cccn1C	-29%[44.1 µM]
CC1=C[C@@H](CN2CCC(O)CC2)[C@H](C(C)C)C[C@H]1Cc1nnc(-c2ccc(N(C)C)cc2)o1	3.5µM*
COc1ccc(-c2ccnc(N[C@H]3CO[C@H]4[C@@H]3OC[C@H]4OC(=O)Nc3cccc(C(C)=O)c3)n2)cc1	-28%
CCCCN(C)C(=O)c1c(C)oc2ccn(Cc3ccc(F)cc3)c(=O)c12	i
O=C(c1cccc(Cl)c1)N1CCC2(CC1)CCN(Cc1cccs1)c1ccccc1O2	7.9µM*
Fc1ccc(-c2noc(-c3nc(-c4ccncc4)no3)n2)cc1F	i
CCNC(=O)N[C@H]1CO[C@H]2[C@@H]1OC[C@H]2OC(=O)Nc1ccc(C(C)=O)cc1	17%[44.1 µM]
COc1ccc(-c2ccc3nc(-c4ccc(C)c(F)c4)oc3c2)c(OC)c1OC	11%
COCc1ccc2c(c1)c(OC(C)(C)C(=O)NCCN1CCOCC1)nn2Cc1ccccc1	i
O=C(Cn1nc(-c2ccc(F)cc2)ccc1=O)NC1CCCc2c1[nH]c1ccccc21 (stereo unspecified)	-9%
N#Cc1cccc(C(=O)NCC(=O)N2CCCCCNC(=O)CC2c2ccccc2)c1 (stereo unspecified)	i
Cc1noc(C)c1S(=O)(=O)N1CCc2nn(C)c(=O)n2CC1	-5%
CNC(=O)[C@@H]1C[C@@H](O)CN1C1CCN(C(=O)Cn2c(=O)oc3ccccc32)CC1	-12%
COc1ccc(Cl)cc1NC(=O)Nc1c[nH]c(=O)[nH]c1=O	37%
CCN(CC)S(=O)(=O)c1ccc(C(=O)NCCSc2c(-c3ccc(C)cc3)[nH]c3ccccc23)cc1	10µM*
COc1cccc(C(=O)NC(C(=O)N2CCCCC2)C2CCN(C(=O)c3cccc(F)c3)CC2)c1 (stereo unspecified)	8.9µM*
Cc1ccc(-c2ncc(NC(=O)c3ccccc3C(F)(F)F)cn2)cc1	i
O=C(c1cnccn1)N1CCC(c2nc(C3CCOCC3)no2)CC1	28%
SMILES	Pf Dd2 inh
CCOC(=O)c1ccc(N2C(=O)c3[nH]nc(-c4ccc(OC)cc4)c3C2c2ccccc2Cl)cc1 (stereo unspecified)	-7%
O=C1NC(=NC2CCCC2)C2(CCN(CC3CC3)CC2)N1c1cc(F)cc(F)c1	-8%
CC(=O)NCCC(=O)N1Cc2ccccc2CC2(CCCN2CC2CCCCC2)C1 (stereo unspecified)	8.9µM*
COc1cc(CNCCc2ccc(F)cc2)ccc1OCC(O)CN1CCSCC1 (stereo unspecified)	-18%
COC(=O)c1c(-c2ccc(Cl)cc2)noc1N1CCN(c2cccc(C)c2C)CC1	4.5µM*
CCC(=O)N1CCC2(CC1)CC(N(CC)CC)CCO2 (stereo unspecified)	65%
CCCN(CCC)CC(O)Cn1cc(/C=C/C(=O)c2ccc(C)cc2)c2ccccc21 (stereo unspecified)	1.1µM*
CCc1ccc(NC(=O)c2ccc3c(c2)N(Cc2ccc(C)cc2)CCS3)cc1	8.9µM*
N#Cc1ccc(CNC2(Cc3cc(-c4ccc(F)cc4)on3)COC2)cc1	i
CC(C)CCNC(=O)Cn1c(-c2cccs2)cc2cc(F)ccc21	4.5µM*
C=CCNC(=O)c1cccn2nccc12	11%[44.1 µM]
